Laboratory results published in PubChem BioAssay (EPA / NIEHS).
Results filed as inconclusive are left out. Activity calls are given as the source filed them. The calls were made as follows, unless noted: active = hit-call score of the fitted dose curve at least 0.9, where 1 is the maximum; inconclusive = response in the unintended direction; inactive = score below 0.9.

Assays:
[1] = ATG_TCF_b_cat_CIS: Attagene CIS-FACTORIAL HepG2 Assay for human T-Cell-Factor with beta-catenin (TCF/b-cat) (AID 2282965; active = hit-call score of the fitted dose curve at least 0.9, where 1 is the maximum; inactive = score below 0.9); details: HepG2 TCF/beta-catenin cis-reporter transcription, actives raise or lower the signal
Summary of the method: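 Endogenous TCF/LEF activity read as reporter transcript level via RT-PCR and capillary electrophoresis fluorescence in transfected HepG2, 24 h exposure; gain or loss of signal fitted against DMSO controls.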

[2] = ATG_TAL_CIS: Attagene CIS-FACTORIAL HepG2 Assay for human TAL Basal Promoter (AID 2282966; active = hit-call score of the fitted dose curve at least 0.9, where 1 is the maximum; inactive = score below 0.9;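 also: background control endpoint measuring basal TAL promoter reporter mRNA not a specific factor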); details: HepG2 Attagene cis-factorial TAL promoter reporter; actives raise or lower the signal
Summary of the method: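 After 24 hours of chemical exposure, transfected HepG2 cells yielded RNA that was converted to 6-FAM-labelled, HpaI-digested reporter fragments for capillary electrophoresis. Values derive from bidirectional fitting against DMSO controls.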

[3] = ATG_TGFb_CIS: Attagene CIS-FACTORIAL HepG2 Assay for human Transforming Growth Factor (TGF) (AID 2282967; active = hit-call score of the fitted dose curve at least 0.9, where 1 is the maximum; inactive = score below 0.9); details: HepG2 Attagene CIS TGFb reporter, mRNA transcription; actives raise or lower the signal
Summary of the method: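 HepG2 cells transiently transfected with cis-promoter-driven multiplexed reporter units; 24 h compound exposure. Reporter mRNA measured by RT-PCR, 6-FAM labeling, HpaI digestion and capillary electrophoresis; bidirectional fit versus DMSO baseline.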

[4] = ATG_VDRE_CIS: Attagene CIS-FACTORIAL HepG2 Assay for human Vitamin D Receptor Element (VDRE) (AID 2282968; active = hit-call score of the fitted dose curve at least 0.9, where 1 is the maximum; inactive = score below 0.9); details: HepG2 VDRE cis-reporter transcription, actives raise or lower the signal
Summary of the method: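 Measures endogenous factor activity through cis-element-driven reporter transcripts in transiently transfected HepG2. Cells are treated 24 h; reporter mRNA is quantified by RT-PCR and capillary electrophoresis; fitting is bidirectional.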

[5] = biological target: Estrogen receptor (Homo sapiens) (UniProt P03372); test: ATG_ERa_TRANS: Attagene TRANS-FACTORIAL HepG2 Assay for human Estrogen Receptor alpha (ERa) (AID 2282970); details: HepG2 Attagene TRANS ERa GAL4 reporter, mRNA
Summary of the method: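 Liver-derived HepG2 cells expressing chimeric nuclear receptor-Gal4 proteins from transient transfection were exposed for 24 hours. Gain of reporter mRNA signal versus DMSO, read by capillary electrophoresis of FAM-labelled PCR products, was recorded.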

[6] = biological target: X-box-binding protein 1 (Homo sapiens) (UniProt P17861); test: ATG_Xbp1_CIS: Attagene CIS-FACTORIAL HepG2 Assay for human X-box Binding Protein 1 (XBP1) (AID 2282972; active = hit-call score of the fitted dose curve at least 0.9, where 1 is the maximum; inactive = score below 0.9); details: HepG2 XBP1 cis-element reporter, Attagene multiplex; actives raise or lower the signal
Summary of the method: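 Human hepatoma HepG2, cis-element reporter system, 24 h treatment; mRNA quantified by RT-PCR/CE fluorescence; fit relative to DMSO.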

[7] = ATG_M_19_TRANS: Attagene TRANS-FACTORIAL HepG2 Assay for M19 Transcription Factor (Internal Marker) (AID 2282974); details: HepG2 Attagene TRANS-FACTORIAL M19 internal marker reporter
Summary of the method: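 HepG2 cells transiently transfected with multiple GAL4-UAS reporter transcription units were exposed to chemicals for 24 h. Reporter mRNA was read by RT-PCR, 6-FAM primer extension, HpaI digestion and capillary electrophoresis; gain of signal fitted relative to DMSO.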

[8] = ATG_GAL4_TRANS: Attagene TRANS-FACTORIAL HepG2 Assay for GAL4 (Internal Marker) (AID 2282976); details: HepG2 Attagene TRANS GAL4 internal marker reporter
Summary of the method: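 First, HepG2 cells were transfected with reporter units under GAL4-UAS control. Next, they were treated with chemical for 24 h. Finally, RNA was reverse-transcribed, PCR-amplified, FAM-labelled and resolved by capillary electrophoresis, with induction scored against DMSO.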

[9] = biological target: Glucocorticoid receptor (Homo sapiens) (UniProt P04150); test: ATG_GR_TRANS: Attagene TRANS-FACTORIAL HepG2 Assay for human Glucocorticoid Receptor (GR) (AID 2282978); details: HepG2 Attagene TRANS GR reporter, mRNA transcription;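 also: activators score as hits since higher reporter transcript over DMSO is fitted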
Summary of the method: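 HepG2 cells transiently transfected with multiplexed reporter units in which chimeric NR-GAL4 proteins drive GAL4-UAS reporters; 24 h compound exposure. Reporter mRNA measured by RT-PCR, 6-FAM labelling, HpaI digestion and capillary electrophoresis; gain-of-signal fitted versus DMSO.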

[10] = biological target: Oxysterols receptor LXR-alpha (Homo sapiens) (UniProt Q13133); test: ATG_LXRa_TRANS: Attagene TRANS-FACTORIAL HepG2 Assay for human Liver X Receptor alpha (LXRa) (AID 2282980); details: HepG2 Attagene TRANS reporter, LXRa transactivation
Summary of the method: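 Transfect HepG2 with GAL4-UAS multiplex reporter constructs (TRANS format, chimeric receptor-GAL4); treat 24 h; extract RNA, reverse-transcribe, PCR-amplify, FAM-label, HpaI-digest; resolve fragments by capillary electrophoresis. Upward response vs DMSO.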

[11] = biological target: Transcriptional activator Myb (Homo sapiens) (UniProt P10242); test: ATG_Myb_CIS: Attagene CIS-FACTORIAL HepG2 Assay for human Myeloblastosis (Myb) Proto-Oncogene Transcription Factor (AID 2282986; active = hit-call score of the fitted dose curve at least 0.9, where 1 is the maximum; inactive = score below 0.9); details: HepG2 Attagene CIS-FACTORIAL Myb reporter transcription; actives raise or lower the signal
Summary of the method: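 HepG2 cells were transiently transfected with cis-regulated multiple reporter transcription units reflecting endogenous Myb activity, then exposed to compound for 24 hours. Reporter mRNA was measured by RT-PCR with capillary electrophoresis; bidirectional fitting versus DMSO baseline.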

[12] = biological target: Steroid hormone receptor ERR1 (Homo sapiens) (UniProt P11474); test: ATG_ERRa_TRANS: Attagene TRANS-FACTORIAL HepG2 Assay for human Estrogen-Related Receptor alpha (ERRa) (AID 2282971); details: HepG2 Attagene TRANS reporter, ERRa transactivation
Summary of the method: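 Reporter transcript induction was quantified by RT-PCR and capillary electrophoresis of FAM-labelled, HpaI-cut products after 24 h treatment of HepG2 cells carrying transiently transfected GAL4-UAS reporter units and an exogenous ERRa-Gal4 fusion; activity scored as increase over DMSO.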

[13] = biological target: Hepatocyte nuclear factor 4-alpha (Homo sapiens) (UniProt P41235); test: ATG_HNF4a_TRANS: Attagene TRANS-FACTORIAL HepG2 Assay for human Hepatocyte Nuclear Factor 4 alpha (HNF4a) (AID 2282982); details: HepG2 HNF4a transactivation reporter, mRNA readout
Summary of the method: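 Multiplexed reporter assay: transfected HepG2, 24 h exposure, total RNA → oligo(dT) RT → PCR → 6-FAM extension → HpaI digest → CE fluorescence. DMSO = negative control.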

[14] = ATG_M_32_TRANS: Attagene TRANS-FACTORIAL HepG2 Assay for M32 Transcription Factor (Internal Marker) (AID 2282984); details: HepG2 Attagene TRANS M32 internal marker reporter;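 also: transcript level of a background control reporter unit measured by RT-PCR and capillary electrophoresis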
Summary of the method: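 Cell-based TRANS-format assay in HepG2: exogenous chimeric GAL4 reporter units transiently expressed, compounds applied 24 h. Reporter mRNA detected by RT-PCR plus capillary electrophoresis; this readout is an internal background marker.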

[15] = biological target: Bile acid receptor (Homo sapiens) (UniProt Q96RI1); test: ATG_FXR_TRANS: Attagene TRANS-FACTORIAL HepG2 Assay for Farnesoid X Receptor (FXR) (AID 2282979); details: HepG2 Attagene TRANS FXR-GAL4 reporter transcription;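 also: hits raise reporter mRNA above DMSO so AC50 marks FXR activation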
Summary of the method: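 Transient transfection of HepG2 with multiplexed GAL4-UAS reporter units; exogenous FXR-GAL4 chimera. Dose 24 h → TriZol RNA → oligo(dT) RT → PCR, 6-FAM primer extension, HpaI cut → CE. Gain vs DMSO.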

[16] = biological target: Oxysterols receptor LXR-beta (Homo sapiens) (UniProt P55055); test: ATG_LXRb_TRANS: Attagene TRANS-FACTORIAL HepG2 Assay for human Liver X Receptor beta (LXRb) (AID 2282981); details: HepG2 Attagene TRANS GAL4-LXRb reporter, mRNA
Summary of the method: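 After 24 h of chemical treatment, transfected HepG2 cells yield total RNA; reporter cDNA is PCR-amplified, FAM-labelled, HpaI-cut and run on capillary electrophoresis. Signal reflects chimeric LXRb-Gal4 activity on GAL4-UAS reporters.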

[17] = ATG_M_06_TRANS: Attagene TRANS-FACTORIAL HepG2 Assay for M06 Transcription Factor (Internal Marker) (AID 2282983); details: HepG2 Attagene TRANS M06 internal marker reporter
Summary of the method: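 Background control endpoint: reporter mRNA from transiently transfected HepG2 after 24 h dosing, detected by RT-PCR with capillary electrophoresis fluorescence. Analysed for gain versus DMSO.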

[18] = biological target: Nuclear receptor subfamily 4 group A member 2 (Homo sapiens) (UniProt P43354); test: ATG_NURR1_TRANS: Attagene TRANS-FACTORIAL HepG2 Assay for human Nuclear Receptor Related Protein 1 (NURR1) (AID 2282985); details: HepG2 Attagene TRANS reporter, mRNA readout
Summary of the method: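 Measures transcriptional activation by an exogenous NR-Gal4 chimera in transfected HepG2 liver cells. After 24 h, reporter RNA is reverse-transcribed, amplified and resolved by capillary electrophoresis; DMSO defines baseline.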

[19] = biological target: Estrogen-related receptor gamma (Homo sapiens) (UniProt P62508); test: ATG_ERRg_TRANS: Attagene TRANS-FACTORIAL HepG2 Assay for human Estrogen-Related Receptor gamma (ERRg) (AID 2282977); details: HepG2 Attagene TRANS reporter, ERRg transactivation;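 also: hits increase reporter signal over DMSO so potencies reflect activators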
Summary of the method: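 Readout: fluorescent reporter-mRNA fragments resolved by capillary electrophoresis after RT-PCR and HpaI cut. Cells: transiently transfected HepG2 carrying GAL4-UAS reporters driven by exogenous NR-Gal4 chimeras, dosed 24 h. Activity fitted upward relative to DMSO baseline.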

Measured: AC50

Chain of Bile acid receptor (Homo sapiens) (Q96RI1 whole entry, looked up, the tested form may be a part): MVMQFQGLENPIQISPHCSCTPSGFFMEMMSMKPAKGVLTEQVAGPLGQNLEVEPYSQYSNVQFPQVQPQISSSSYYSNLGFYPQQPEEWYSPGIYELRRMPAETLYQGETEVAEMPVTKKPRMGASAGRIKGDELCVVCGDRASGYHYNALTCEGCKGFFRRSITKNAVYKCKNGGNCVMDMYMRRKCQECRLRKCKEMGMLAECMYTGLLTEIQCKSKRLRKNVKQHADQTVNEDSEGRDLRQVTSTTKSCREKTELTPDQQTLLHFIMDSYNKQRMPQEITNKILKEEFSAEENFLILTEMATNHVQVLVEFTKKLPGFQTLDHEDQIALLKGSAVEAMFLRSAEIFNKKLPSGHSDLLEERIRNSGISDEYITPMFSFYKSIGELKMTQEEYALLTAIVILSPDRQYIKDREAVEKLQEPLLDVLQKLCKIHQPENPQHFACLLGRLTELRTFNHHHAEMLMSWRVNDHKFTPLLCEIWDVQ
Chain of Steroid hormone receptor ERR1 (Homo sapiens) (P11474 whole entry, looked up, the tested form may be a part): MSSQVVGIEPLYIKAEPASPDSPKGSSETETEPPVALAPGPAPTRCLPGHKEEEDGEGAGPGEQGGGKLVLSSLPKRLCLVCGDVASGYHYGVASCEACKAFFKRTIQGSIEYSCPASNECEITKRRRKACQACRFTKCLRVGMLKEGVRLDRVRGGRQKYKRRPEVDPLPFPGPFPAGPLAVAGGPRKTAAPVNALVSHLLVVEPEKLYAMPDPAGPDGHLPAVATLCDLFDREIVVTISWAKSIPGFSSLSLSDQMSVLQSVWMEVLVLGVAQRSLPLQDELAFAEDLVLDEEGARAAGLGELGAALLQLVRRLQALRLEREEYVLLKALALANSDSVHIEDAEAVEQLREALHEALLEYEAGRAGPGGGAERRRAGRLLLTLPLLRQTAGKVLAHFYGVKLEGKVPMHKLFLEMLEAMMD
Chain of Oxysterols receptor LXR-beta (Homo sapiens) (P55055 whole entry, looked up, the tested form may be a part): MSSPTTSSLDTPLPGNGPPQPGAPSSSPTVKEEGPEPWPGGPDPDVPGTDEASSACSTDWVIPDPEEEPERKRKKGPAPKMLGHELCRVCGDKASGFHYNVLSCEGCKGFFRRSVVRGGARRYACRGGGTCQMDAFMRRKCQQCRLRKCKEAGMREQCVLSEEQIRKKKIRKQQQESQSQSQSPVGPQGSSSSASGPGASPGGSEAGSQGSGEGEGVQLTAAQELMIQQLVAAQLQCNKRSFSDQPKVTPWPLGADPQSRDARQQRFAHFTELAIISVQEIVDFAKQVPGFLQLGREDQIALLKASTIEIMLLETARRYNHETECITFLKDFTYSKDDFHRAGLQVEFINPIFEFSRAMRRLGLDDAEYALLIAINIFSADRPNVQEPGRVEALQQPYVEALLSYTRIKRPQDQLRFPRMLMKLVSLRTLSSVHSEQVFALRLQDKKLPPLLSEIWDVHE
Chain of Nuclear receptor subfamily 4 group A member 2 (Homo sapiens) (P43354 whole entry, looked up, the tested form may be a part): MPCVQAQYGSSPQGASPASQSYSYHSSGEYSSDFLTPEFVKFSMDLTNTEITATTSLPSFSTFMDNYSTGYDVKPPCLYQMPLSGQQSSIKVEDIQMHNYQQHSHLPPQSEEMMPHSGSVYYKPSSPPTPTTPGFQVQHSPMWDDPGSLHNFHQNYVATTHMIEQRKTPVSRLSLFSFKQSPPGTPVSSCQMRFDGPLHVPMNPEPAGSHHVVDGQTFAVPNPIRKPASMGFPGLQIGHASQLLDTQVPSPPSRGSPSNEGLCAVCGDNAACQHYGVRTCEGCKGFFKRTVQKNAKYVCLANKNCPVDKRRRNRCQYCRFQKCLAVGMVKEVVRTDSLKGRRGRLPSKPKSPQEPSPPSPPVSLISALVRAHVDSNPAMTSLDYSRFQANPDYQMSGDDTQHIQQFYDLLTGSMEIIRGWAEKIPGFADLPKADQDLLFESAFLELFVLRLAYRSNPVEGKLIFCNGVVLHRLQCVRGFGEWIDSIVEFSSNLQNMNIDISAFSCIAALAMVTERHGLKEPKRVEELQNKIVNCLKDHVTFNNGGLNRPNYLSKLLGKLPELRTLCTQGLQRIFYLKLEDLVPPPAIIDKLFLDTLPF
Chain of X-box-binding protein 1 (Homo sapiens) (P17861 whole entry, looked up): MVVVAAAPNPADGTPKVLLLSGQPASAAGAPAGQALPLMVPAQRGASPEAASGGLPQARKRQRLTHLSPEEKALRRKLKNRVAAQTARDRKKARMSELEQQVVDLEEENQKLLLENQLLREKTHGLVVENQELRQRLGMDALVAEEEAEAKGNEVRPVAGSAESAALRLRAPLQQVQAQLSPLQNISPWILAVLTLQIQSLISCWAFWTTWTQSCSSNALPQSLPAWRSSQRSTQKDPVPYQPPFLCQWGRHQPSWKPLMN
Chain of Oxysterols receptor LXR-alpha (Homo sapiens) (Q13133 whole entry, looked up, the tested form may be a part): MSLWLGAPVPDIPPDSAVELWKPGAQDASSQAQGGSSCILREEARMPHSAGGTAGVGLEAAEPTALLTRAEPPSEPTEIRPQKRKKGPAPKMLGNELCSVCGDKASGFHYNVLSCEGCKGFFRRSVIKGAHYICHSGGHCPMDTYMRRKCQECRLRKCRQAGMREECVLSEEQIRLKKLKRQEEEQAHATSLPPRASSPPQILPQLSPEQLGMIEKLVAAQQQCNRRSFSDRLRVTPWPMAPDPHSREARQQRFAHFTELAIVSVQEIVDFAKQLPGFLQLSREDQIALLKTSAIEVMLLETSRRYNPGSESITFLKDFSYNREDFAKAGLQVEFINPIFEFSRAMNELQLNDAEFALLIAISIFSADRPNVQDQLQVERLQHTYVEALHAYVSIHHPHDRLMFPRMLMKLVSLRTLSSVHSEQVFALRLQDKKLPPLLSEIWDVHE
Chain of Glucocorticoid receptor (Homo sapiens) (P04150 whole entry, looked up, the tested form may be a part): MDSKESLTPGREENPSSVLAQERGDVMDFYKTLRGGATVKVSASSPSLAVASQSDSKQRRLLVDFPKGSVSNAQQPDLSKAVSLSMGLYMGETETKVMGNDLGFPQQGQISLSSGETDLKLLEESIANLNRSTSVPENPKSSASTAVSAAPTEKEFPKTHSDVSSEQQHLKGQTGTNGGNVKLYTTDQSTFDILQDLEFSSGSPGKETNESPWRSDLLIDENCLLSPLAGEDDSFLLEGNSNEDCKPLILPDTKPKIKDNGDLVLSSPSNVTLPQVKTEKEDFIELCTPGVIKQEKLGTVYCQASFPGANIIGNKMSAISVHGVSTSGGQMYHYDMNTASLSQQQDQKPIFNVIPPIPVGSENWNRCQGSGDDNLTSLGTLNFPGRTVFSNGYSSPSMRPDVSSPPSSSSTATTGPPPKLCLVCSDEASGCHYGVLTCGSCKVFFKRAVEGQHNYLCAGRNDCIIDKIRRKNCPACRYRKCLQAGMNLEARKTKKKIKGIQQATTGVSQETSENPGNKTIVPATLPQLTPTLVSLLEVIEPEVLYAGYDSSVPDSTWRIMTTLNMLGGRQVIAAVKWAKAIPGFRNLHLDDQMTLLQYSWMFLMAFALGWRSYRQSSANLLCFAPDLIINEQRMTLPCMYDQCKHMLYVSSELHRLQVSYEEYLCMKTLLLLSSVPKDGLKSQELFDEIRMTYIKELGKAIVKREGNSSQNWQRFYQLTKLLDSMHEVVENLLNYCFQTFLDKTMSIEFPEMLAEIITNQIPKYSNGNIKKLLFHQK
Chain of Hepatocyte nuclear factor 4-alpha (Homo sapiens) (P41235 whole entry, looked up): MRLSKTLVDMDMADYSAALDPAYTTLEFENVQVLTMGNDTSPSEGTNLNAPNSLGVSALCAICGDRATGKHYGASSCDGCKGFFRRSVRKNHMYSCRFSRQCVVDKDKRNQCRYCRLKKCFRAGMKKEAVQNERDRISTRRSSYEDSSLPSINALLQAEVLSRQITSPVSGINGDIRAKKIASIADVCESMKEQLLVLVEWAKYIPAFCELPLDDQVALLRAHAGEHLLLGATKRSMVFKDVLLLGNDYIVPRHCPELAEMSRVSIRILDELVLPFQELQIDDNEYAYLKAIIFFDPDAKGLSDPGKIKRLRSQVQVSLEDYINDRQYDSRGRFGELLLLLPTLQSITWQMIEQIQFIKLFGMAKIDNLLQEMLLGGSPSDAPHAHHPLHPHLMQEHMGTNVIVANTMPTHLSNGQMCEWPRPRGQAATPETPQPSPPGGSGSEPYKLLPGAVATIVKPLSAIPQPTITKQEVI
Chain of Transcriptional activator Myb (Homo sapiens) (P10242 whole entry, looked up): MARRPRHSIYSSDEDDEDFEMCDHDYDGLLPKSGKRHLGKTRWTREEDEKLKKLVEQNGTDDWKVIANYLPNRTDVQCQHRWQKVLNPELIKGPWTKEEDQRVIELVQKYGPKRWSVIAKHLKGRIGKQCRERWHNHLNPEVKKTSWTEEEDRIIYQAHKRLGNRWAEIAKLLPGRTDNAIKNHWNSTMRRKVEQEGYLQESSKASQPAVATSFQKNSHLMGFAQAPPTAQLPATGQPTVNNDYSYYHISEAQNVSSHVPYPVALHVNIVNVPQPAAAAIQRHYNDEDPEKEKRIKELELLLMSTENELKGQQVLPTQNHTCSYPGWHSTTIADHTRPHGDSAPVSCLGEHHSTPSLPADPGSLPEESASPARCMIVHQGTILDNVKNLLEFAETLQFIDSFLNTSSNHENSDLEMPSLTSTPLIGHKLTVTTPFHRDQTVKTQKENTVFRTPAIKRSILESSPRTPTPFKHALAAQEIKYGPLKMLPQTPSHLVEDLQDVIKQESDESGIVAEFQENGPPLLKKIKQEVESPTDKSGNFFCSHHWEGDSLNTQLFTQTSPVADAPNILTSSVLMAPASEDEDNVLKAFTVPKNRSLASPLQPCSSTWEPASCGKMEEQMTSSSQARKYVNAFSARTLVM

CCCCCCCCCC(C)=O
not listed: [12] | [13] | [14] | [15] | [16] | [17] | [18] | [19]
inactive: all other assays above

CCC[Si](OC)(OC)OC
not listed: [8] | [9] | [15] | [16] | [17] | [18] | [19]
inactive: all other assays above

CC1CCC(C(C)(C)S)C(=O)C1 (stereo not given)
not listed: [8] | [9] | [12] | [19]
inactive: all other assays above

N#Cc1ccc(C(c2ccc(C#N)cc2)n2cncn2)cc1
inactive: [1] | [2] | [3] | [4] | [5] | [6] | [7] | [9] | [11]

CCCCCCCCCCCCCC(=O)OC(C)C
not listed: [8] | [11] | [12] | [15] | [19]
inactive: all other assays above

Cc1cc(C)n(CO)n1
not listed: [7] | [9] | [12] | [13] | [18] | [19]
inactive: all other assays above

CC(=O)OCc1ccccc1
not listed: [8] | [10] | [11] | [12] | [14] | [15] | [18] | [19]
inactive: all other assays above

CCc1cccc(CC)c1
not listed: [7] | [12] | [13] | [14] | [16] | [18] | [19]
inactive: all other assays above

CCCCCCC=O
active: [5] 19 µM
not listed: [8] | [10] | [12] | [13] | [15] | [17] | [19]
inactive: all other assays above

C=C(C)C(=O)OCCCCCCCCCCCC
active: [5] 56.7 µM
not listed: [8] | [10] | [13] | [15] | [16] | [17]
inactive: all other assays above

CCOC(=O)c1ccc(C)cc1
inactive: [1] | [2] | [3] | [4] | [5] | [12] | [6] | [10] | [13] | [17]

CC(C=O)c1ccccc1 (stereo not given)
active: [4] 9.33 µM
not listed: [7] | [9] | [10] | [12] | [16] | [19]
inactive: all other assays above

C=C(C)C(=O)OCCOC(=O)C(=C)C
not listed: [7] | [10] | [15] | [16] | [18] | [19]
inactive: all other assays above

O=C1CCCCC1C1CCCCC1 (stereo not given)
not listed: [9] | [12] | [13] | [14] | [15] | [16] | [17] | [19]
inactive: all other assays above

O=c1c(O)c(-c2ccc(O)cc2O)oc2cc(O)cc(O)c12
active: [5] 59.4 µM
not listed: [8] | [12] | [13] | [15] | [17] | [18] | [19]
inactive: all other assays above

O=C(O)CCC(=O)O
not listed: [9] | [12] | [13] | [14] | [15] | [16] | [17] | [19]
inactive: all other assays above

OCCCc1ccccc1
not listed: [8] | [15] | [18] | [19]
inactive: all other assays above

C=CCNCC=C
not listed: [8] | [12] | [14] | [15] | [16] | [17] | [19]
inactive: all other assays above

Nc1ccnc(=O)[nH]1
not listed: [8] | [9] | [10] | [12] | [13] | [15] | [19]
inactive: all other assays above

CCCCNS(=O)(=O)c1ccccc1
not listed: [8] | [9] | [12] | [18] | [19]
inactive: all other assays above

Cc1ccc(S(=O)(=O)N=C=O)cc1
not listed: [6] | [7] | [10] | [13] | [14] | [15] | [16] | [19]
inactive: all other assays above

O=C(Nc1ccccc1)c1cc(Cl)ccc1O
active: [3] 52.5 µM | [4] 6.51 µM | [6] 4.18 µM
not listed: [8] | [12] | [17] | [18] | [19]
inactive: all other assays above
